In the library only some 1.7% were active in any assay of this set; here they are far more common.
Coupling enz: coupling enzyme interference in Giardia aldolase counter-screen; coupling enzyme system counterscreen, AmpLite Red fluorescence; activity change, negative = inhibition, % at 58.2 µM, hits read low; actives 0.67% (n = 290,000); in the data active = activity change below about -30%; note: % is set by controls: 0 for no effect and ±100 for the full control effect
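Fluorescence at 525 nm excitation and 598 nm emission measured inhibition of the coupled detection system without aldolase. Compounds (at 57.5 uM final) were preincubated 10 min at room temperature with coupling enzyme reagent before a 20 min substrate/AmpLite Red step.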
USP1-UAF1 inh: blocks the human USP1/UAF1 deubiquitinase complex; O94782; recombinant USP1/UAF1, Ub-Rhodamine cleavage fluorescence; Potency, µM (top dose mostly 57.1 µM), inactives show at the highest dose activity change, negative = inhibition, usual class: inhibitors; actives 0.23% (n = 390,000); active = well fitted inhibition curve with a large enough effect; inconclusive = small, poorly fitted or top-dose-only effect; inactive = no such curve, though single readings can be large or run the other way; note: potency is the fitted concentration of half-maximal effect; % is set by controls: 0 for no effect and ±100 for the full control effect; nearly all actives have a fitted effect of over 60% in size
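USP1/UAF1 complex (1 nM) preincubated 15 min at room temperature with compound, then Ub-Rho substrate (150 nM final) added. Kinetic fluorescence at 480/540 nm over 6 reads at 60 s intervals; 50 mM HEPES pH 7.8, 0.5 mM EDTA, 0.1 mg/ml BSA, 1 mM TCEP, 0.01% Tween-20.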
KCNH2 WT inh: KCNH2 (human, wildtype) channel inhibition; U2OS, BacMam KCNH2, thallium flux FluxOr; active compounds read low; actives 0.37% (n = 340,000); activity change, % at 1.84 µM; Q12809;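 active = maximum activity change below -70%; inconclusive = maximum activity change between -70% and -50%; inactive = maximum activity change above -50%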; note: % is set by controls: 0 for no effect and ±100 for the full control effect
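U2OS cells transduced with wild-type KCNH2 virus are loaded with FluxOr dye for 45 min, and thallium flux is measured in kinetic reads before and after stimulation buffer. Rate constants are normalized to DMSO controls.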
Giardia killer: kills Giardia lamblia. Giardia lamblia trophozoite viability. activity change, % at 7.66 µM, hits read low. actives 0.15% (n = 340,000). AID 540267; in the data active = activity change below about -80%; inconclusive = between about -30% and that limit;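 note: parasites exposed to compound for two days anaerobically before the ATP read; % is set by controls: 0 for no effect and ±100 for the full control effect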
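Anaerobic 48 hrs incubation at 37 deg C of 100 trophozoites/well with test compounds; ATPLite 1-Step luminescence, 15-30 min RT, reports cellular ATP as viability.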
KCNH2 3.1 inh: KCNH2 3.1 (human) potassium channel inhibition; U2OS KCNH2 3.1, thallium flux FluxOr; active compounds read low; activity change, % (tested at about 1.8 µM); actives 0.95% (n = 340,000);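 active = maximum activity change below -70%; inconclusive = maximum activity change from -70% to -50%; inactive = maximum activity change above -50%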;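 note: thallium influx rate constant from kinetic fluorescence after stimulation buffer; % is set by controls: 0 for no effect and ±100 for the full control effect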
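Channel expression came from 3.1 mutant virus (1.77 x 10^8 /mL) applied to suspended U2OS cells for 4 h. Flux was tracked with FluxOr dye plus Red40 quencher, and kinetic rate constants normalized to controls.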
Casp1 confirm: confirmation of allosteric or competitive inhibitors of human caspase-1; shares compounds with Coupling enz; purified caspase-1, fluorogenic substrate cleavage; Potency, µM (titrated, usually from 57.5 µM), for inactives: at the top dose activity change, negative = inhibition, most hits filed as inhibitors; actives 20% (n = 60)
Casp7 confirm: blocks human caspase-7 activity in concentration-response; shares compounds with Coupling enz; recombinant caspase-7, fluorogenic substrate cleavage; Potency, µM (doses to about 57.5 µM), without a hit: top-dose activity change, negative = inhibition, usual class: inhibitors; 60 tested, under 10 active; AID 897; active = well fitted inhibition curve with a large enough effect in the main read-out, with a control signal flat, not every such curve was filed as active; inconclusive = small, poorly fitted or top-dose-only effect, or a change in a side signal; inactive = no such curve, though single readings can be large or run the other way
Casp7 cysteine: inhibits caspase-7 in cysteine buffer, redox counter-screen. Potency, µM (top dose mostly 57.5 µM), inactives show at the highest dose activity change, negative = inhibition, usual class: inhibitors. 60 tested, under 10 active. caspase-7 enzyme with cysteine, fluorogenic substrate, redox counterscreen. shares compounds with Coupling enz
Casp1 cysteine: inhibits caspase-1 in cysteine buffer, redox counter-screen; 60 tested, under 10 active; shares compounds with Coupling enz; recombinant caspase-1, fluorogenic substrate, cysteine buffer; Potency, µM (top dose mostly 57.5 µM), for inactives: top-dose activity change, negative = inhibition, most hits filed as inhibitors
* = called active by the depositor; ? = inconclusive; . = not tested or not shown. Unless noted, calls come from the whole dose curve; as a rule, active = well fitted inhibition curve with a large enough effect in the main read-out, with a control signal flat; inconclusive = small, poorly fitted or top-dose-only effect, or a change in a side signal; inactive = no such curve, though single readings can be large or run the other way.

SMILES	Coupling enz	USP1-UAF1 inh	KCNH2 WT inh	Giardia killer	KCNH2 3.1 inh	others
CC(=O)/C=C/c1ccccc1	.	-16%	6	-25	2
COc1ccccc1NC(=O)Oc1cccc(OC(=O)c2ccccc2)c1	-2	?	6	-16	3
Cc1cnc2c(C(=O)O)c(Cl)ccc2c1	-1	.	.	.	.
O=c1c(O)c(-c2ccc(O)c(O)c2)oc2c(O)c(O)cc(O)c12	-57*	.	.	.	.
CC(C)[C@@]1(NC(=O)[C@@H]2C=C3c4cccc5[nH]cc(c45)C[C@H]3N(C)C2)O[C@@]2(O)[C@@H]3CCCN3C(=O)[C@H](Cc3ccccc3)N2C1=O	-40*	.	.	.	.
O=C(O)c1cc[c]([Hg][Cl])cc1	.	-24%	5	-4	3	Casp1 confirm=10µM*;Casp7 confirm=-14%;Casp7 cysteine=-25%;Casp1 cysteine=2.5µM*
COc1ccc(N2C(=O)NC(=O)/C(=C/c3ccc([N+](=O)[O-])s3)C2=O)cc1	-4	22µM*	-5	-5	7
O=C(CN1CCCCC1)NCC(=O)Nc1ccc(Br)cc1C(=O)c1ccccc1	4	-5%	-36	-5	-78*
CCn1nc(-c2cccs2)nc2c(=O)n(C)c(=O)nc1-2	-69*	0.22µM*	3	4	-8	Casp1 confirm=0.32µM*;Casp7 confirm=0.63µM*;Casp7 cysteine=-11%;Casp1 cysteine=-4%
CCOP(=S)(OCC)OCCSCC	3	.	.	.	.
Cc1cccc(N2CCN(CCc3ccccc3)CC2)c1C	-8	-4%	-48	4	-82*
O=C(c1ccc(Cl)cc1)C1CCCN(Cc2cccc3ncccc23)C1 (centres undefined)	4	-11%	34	24	-5
Cc1ccc(N2CCN(CCc3ccccc3)CC2)cc1	13	-24%	38	10	-13
COC(=O)C1C(O)C(C)C(O)C(C)/C=C\C=C(/C)C(=O)Nc2c(C)c(OC(C)=O)c3c(c2O)C(=O)C(C)=C2OCOC(=C23)/C(C)=C/C(C)(O)C(O)C(C)C1O (centres undefined)	-30*	?	11	-2	-6
CCCC[C@@H](C)[C@@H](OC(=O)C[C@@H](CC(=O)O)C(=O)O)[C@H](C[C@@H](C)CCCCCC[C@@H](O)C[C@H](O)[C@H](C)N)OC(=O)C[C@@H](CC(=O)O)C(=O)O	9	.	.	.	.
ClCCN(CCCl)c1ccc(C=Cc2ccncn2)cc1	.	25µM*	-8	-26	5
C[C@]12CCC3C(CC[C@H]4C[C@@H](O)CC[C@]34C)[C@@H]1CCC2=O (some centres undefined)	-1	.	.	.	.
CCOC(=O)[C@]1(C#N)[C@@H]2C=CC(C(N)=O)=CN2[C@@H](C(N)=O)[C@@H]1c1ccc(F)cc1	-10	?	-3	-3	19
O=C(CNC(=O)c1ccccc1)Nc1ccc(Br)cc1C(=O)c1ccccc1	7	-15%	-9	1	12
CCOc1ccc(N2C(=O)NC(=O)/C(=C\c3cc(OC)c(OC)cc3[N+](=O)[O-])C2=O)cc1	-3	?	13	16	-8
CN1CC[C@]2(C)c3cc(O)ccc3N(C)[C@@H]12	-69*	.	.	.	.
CC[n+]1c(-c2ccccc2)c2cc(N)ccc2c2ccc(N)cc21	-44*	?	-3	-3	-21
COC(=O)[C@@]1(C#N)[C@@H]2C=CC(C(C)=O)=CN2[C@@H](C(N)=O)[C@@H]1c1ccc(F)cc1	-8	28µM*	3	26	-5
O=c1c2ccccc2nc(/C=C/c2ccc(O)cc2)n1-c1ccc(O)cc1	0	-21%	2	-3	17
CN1C[C@@H](C(=O)N[C@@]2(C)O[C@]3(O)C4CCCN4C(=O)[C@@H](Cc4ccccc4)N3C2=O)C=C2c3cccc4[nH]cc(c34)C[C@@H]21 (some centres undefined)	-32*	.	.	.	.
SMILES	Coupling enz	USP1-UAF1 inh	KCNH2 WT inh	Giardia killer	KCNH2 3.1 inh	others
COC(=O)C1=C(c2ccc(F)cc2OCc2ccccc2)C[C@@H]2CC[C@H]1N2C(=O)NCc1ccc(N(C)C)cc1	.	-10%	-11	-7	-29
CN1Cc2c(c(C#N)c(N)n(C)c2=S)CC1(C)C	-28	28µM*	-11	12	4
NC(=O)c1ccc(OCCC(O)N2CC=C(c3ccc(F)cc3)CC2)cc1 (centres undefined)	.	17%	72	8	-73*
COC(=O)C1=C(c2ccccc2OCc2ccccc2)C[C@@H]2CC[C@H]1N2C(=O)NCc1ccc(N(C)C)cc1	.	?	-13	14	-116*
CCCCCn1c(N)c(C(=O)NCCN2CCOCC2)c2nc3ccccc3nc21	-8	-25%	12	10	-5
c1ccc(C[n+]2ccccc2)cc1	.	5%	-3	-7	-17
CCn1c(O)c(C=Nc2ccc(N3CCOCC3)cc2)c(=O)n(CC)c1=S	0	18µM*	-6	6	-12
O=C(NCC1=C(c2cccc3ccccc23)C[C@@H]2CC[C@H]1N2Cc1ccco1)c1cccs1	.	-19%	?	.	-109*
COc1ccc(C(=O)O)cc1OC	0	7%	-1	13	2
ClCCN(CCCl)c1ccc(C=NNc2ncccn2)cc1	.	?	9	23	13
CC1=C(O)C(=O)C=C2C1=CC=C1[C@]2(C)CC[C@@]2(C)C3C[C@](C)(C(=O)O)CC[C@@]3(C)CC[C@@]12C (some centres undefined)	2	.	.	.	.
CN1CCN(CC(=O)Nc2ccc(Cl)cc2C(=O)c2ccccc2)CC1	1	-11%	?	-16	-78*
COc1cccc(N2C(=O)NC(=O)/C(=C/c3ccc([N+](=O)[O-])s3)C2=O)c1	-10	?	16	-15	0
COc1cc2c(c3oc4cccc(O)c4c(=O)c13)C1C=CO[C@@H]1O2 (some centres undefined)	1	.	.	.	.
COc1ccc(C(=O)N2CCC3(CC2)OCCO3)cc1	10	-6%	4	0	18
CC(C)C[C@H]1C(=O)N2CCCC2[C@]2(O)O[C@](NC(=O)[C@@H]3C=C4c5cccc6[nH]cc(c56)CC4N(C)C3)(C(C)C)C(=O)N12 (some centres undefined)	-38*	13µM*	1	-15	2
CCOC(=O)c1c(NC(=O)c2c(N)n(CCCOC)c3nc4ccccc4nc23)sc2c1CCCC2	.	?	4	0	-71*
C=CCn1c(O)c(C(C)=NCCN2CCN(C(=S)NC)CC2)c(=O)[nH]c1=O	-2	-12%	-99*	-8	-10
C[C@@H]1C[C@@H]([C@H](O)CC2CC(=O)NC(=O)C2)C(=O)[C@@H](C)C1	-1	?	-3	-82*	-3
C[C@@H]1C(=O)O[C@H]2CC34[C@H]5C[C@@H](C(C)(C)C)[C@]36[C@@H](OC(=O)[C@@H]6O)O[C@@]4(C(=O)O5)[C@]21O (some centres undefined)	.	9%	-3	-11	13
COc1ccccc1N1CCN(Cc2ccc(Br)cc2)CC1	-1	-15%	19	-22	-76*
O=C(c1ccc(Cl)cc1)C1CCCN(Cc2cccc3cccnc23)C1 (centres undefined)	6	-16%	-71*	-8	-99*
CS(=O)(=O)c1ccc(C2=C(CNC(=O)c3ccncc3)[C@H]3CC[C@@H](C2)N3Cc2ccccc2)cc1	.	1%	?	.	-91*
